Source: PubChem BioAssay (NCATS)
Values joined by “and” are separate entries in the source; they are usually repeats but may differ in a detail not shown here. Equal values may be shown once. Records with an inconclusive call do not appear. A call without a number means that no potency is given here. Active and inactive are the calls of the source. Unless noted, calls come from the whole dose curve; as a rule, active = well fitted inhibition curve with a large enough effect; inconclusive = small, poorly fitted or top-dose-only effect; inactive = flat fitted curve, though single readings scatter.

Target: Thyroid hormone receptor beta (Homo sapiens) (UniProt P10828)
Sequence (P10828 whole entry, looked up): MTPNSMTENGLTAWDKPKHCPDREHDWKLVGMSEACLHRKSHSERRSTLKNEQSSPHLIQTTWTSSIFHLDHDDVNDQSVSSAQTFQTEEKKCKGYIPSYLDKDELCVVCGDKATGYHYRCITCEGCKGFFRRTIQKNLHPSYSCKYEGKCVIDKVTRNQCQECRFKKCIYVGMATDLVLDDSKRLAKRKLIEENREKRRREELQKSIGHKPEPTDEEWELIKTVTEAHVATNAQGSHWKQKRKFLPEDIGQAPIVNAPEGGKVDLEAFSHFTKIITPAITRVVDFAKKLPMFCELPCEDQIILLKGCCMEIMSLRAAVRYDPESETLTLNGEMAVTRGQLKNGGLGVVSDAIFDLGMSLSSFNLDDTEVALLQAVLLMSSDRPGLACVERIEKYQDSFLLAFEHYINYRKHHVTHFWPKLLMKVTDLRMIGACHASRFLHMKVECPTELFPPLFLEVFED
Experiment: qHTS assay for small molecule antagonists of thyroid hormone receptor beta signaling (AID 588547; active = well fitted inhibition curve with a large enough effect in the signal ratio, with a control signal flat, not every such curve was filed as active; the % refers to the signal ratio;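 note: cells stimulated with 0.4 nM T3 agonist during compound exposure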)
Details: TR-UAS-bla HEK293, beta-lactamase ratio, antagonist mode, 18 h
Outline: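 Inhibition of T3-driven (0.4nM final) beta-lactamase reporter activity was measured over 0.59 nM to 92 uM compound after 18 h at 37 C. The cells were GripTite HEK293 TR-UAS-bla in charcoal/dextran-stripped serum, with CCF4 ratio read-out and IC50 from Hill fits.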

Compound | activity change % (negative = inhibition)
Cc1ccc(C)cc1 | 2.43% (inactive)
O=C(O)c1cc(Cl)cc(Cl)c1 | 6.89% (inactive)
C[C@@H]1O[C@@H](O[C@@H]2[C@@H](O)[C@H](OCCc3ccc(O)c(O)c3)O[C@H](CO[C@@H]3O[C@H](CO)[C@@H](O)[C@H](O)[C@H]3O)[C@H]2OC(=O)/C=C/c2ccc(O)c(O)c2)[C@H](O)[C@H](O)[C@H]1O | 4.68% (inactive)
CNc1ccccc1 | -1.47% (inactive)
Nc1cc(Cl)c(N)c(Cl)c1 | -9.25% (inactive)
CC(C)(C)OC=O | -8.86% (inactive)
Cc1cccc(C(=O)O)c1 | 2.36% (inactive)
CNC(=O)c1ccccc1 | -4.06% (inactive)
Cc1ccc2oc(=O)ccc2c1 | -13% (inactive) and 13.3% (inactive)
CCOC(=O)OCC | 5.41% (inactive)
O=[N+]([O-])c1ccccc1CCO | 2.13% (inactive)
N#Cc1ccccc1 | 1.08% (inactive)
Cc1c(N)cccc1[N+](=O)[O-] | -5.59% (inactive)
Clc1ccccn1 | -6.15% (inactive)
Nc1cc([N+](=O)[O-])ccc1C(=O)O | 7.18% (inactive) and -9.31% (inactive)
CC(O)COC(C)(C)C (stereo not drawn) | -13.8% (inactive)
CCC(C)(C)C | -4.13% (inactive)

Target: Voltage-gated inwardly rectifying potassium channel KCNH2 (Homo sapiens) (UniProt Q12809)
Sequence (Q12809 whole entry, looked up): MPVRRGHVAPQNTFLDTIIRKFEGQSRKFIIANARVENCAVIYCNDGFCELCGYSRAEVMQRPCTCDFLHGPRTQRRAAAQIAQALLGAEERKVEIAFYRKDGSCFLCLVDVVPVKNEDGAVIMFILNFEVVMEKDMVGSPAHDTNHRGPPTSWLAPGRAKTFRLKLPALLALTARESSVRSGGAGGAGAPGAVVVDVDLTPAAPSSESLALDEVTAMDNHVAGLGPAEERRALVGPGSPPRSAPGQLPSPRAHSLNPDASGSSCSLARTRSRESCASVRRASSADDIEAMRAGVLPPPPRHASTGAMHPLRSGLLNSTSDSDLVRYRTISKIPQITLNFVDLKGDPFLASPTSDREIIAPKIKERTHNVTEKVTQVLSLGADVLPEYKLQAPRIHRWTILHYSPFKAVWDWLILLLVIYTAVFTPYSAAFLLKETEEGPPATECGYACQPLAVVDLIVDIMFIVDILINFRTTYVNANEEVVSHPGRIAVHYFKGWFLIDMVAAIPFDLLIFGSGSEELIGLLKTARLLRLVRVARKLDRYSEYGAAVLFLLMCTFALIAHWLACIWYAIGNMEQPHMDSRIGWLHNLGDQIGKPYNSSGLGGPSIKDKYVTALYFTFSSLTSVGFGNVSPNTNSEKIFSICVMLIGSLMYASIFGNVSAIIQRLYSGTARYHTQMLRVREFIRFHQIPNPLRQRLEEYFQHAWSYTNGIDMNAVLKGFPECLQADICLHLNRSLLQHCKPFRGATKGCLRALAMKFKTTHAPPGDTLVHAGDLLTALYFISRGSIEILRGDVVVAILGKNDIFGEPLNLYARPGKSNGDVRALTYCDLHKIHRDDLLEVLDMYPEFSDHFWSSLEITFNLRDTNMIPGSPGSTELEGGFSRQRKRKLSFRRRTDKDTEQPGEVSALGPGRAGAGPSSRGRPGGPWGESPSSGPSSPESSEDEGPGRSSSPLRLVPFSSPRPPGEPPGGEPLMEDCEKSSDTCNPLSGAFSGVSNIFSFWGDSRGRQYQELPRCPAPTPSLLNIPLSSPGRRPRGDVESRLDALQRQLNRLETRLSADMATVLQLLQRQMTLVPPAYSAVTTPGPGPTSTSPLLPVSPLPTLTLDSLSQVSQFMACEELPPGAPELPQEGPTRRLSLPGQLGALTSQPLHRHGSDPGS
Experiment: qHTS Assay for Small Molecule Inhibitors of the Human hERG Channel Activity (AID 588834);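 note: top concentration of the series differs between compounds; lower thallium flux fluorescence means stronger hERG block; nearly all actives have a fitted effect of over 50% in size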
Details: U2OS BacMam hERG, FluxOR thallium flux fluorescence; series mostly up to 92.2 µM
Outline: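 Blockade is seen as reduced FluxOR thallium-flux fluorescence in U2OS cells expressing hERG from a BacMam construct, in Opti-MEM with 2% FCS. Concentration-response data fitted to the Hill equation for AC50.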

Compound | Potency
CC(C)=C1CCC(C)CC1=O (stereo not drawn) | inactive
O=C(O)c1ccc(C(=O)O)cc1 | inactive
CCOc1ccccc1N | inactive
CC(C)(O)CCC(C)(C)O | inactive
C=C(C)OC(C)=O | inactive
CC(=O)c1cc(C)oc1C | inactive
CC(N)CN (stereo not drawn) | inactive
O=C1NC(=O)c2cc([N+](=O)[O-])ccc21 | inactive
CCC1CO1 (stereo not drawn) | inactive
CCNS(=O)(=O)c1ccc(C)cc1 | inactive
Nc1cccc([N+](=O)[O-])c1 | inactive
Nc1ccccc1[N+](=O)[O-] | inactive
Nc1c(Cl)cc(Cl)cc1Cl | inactive
COC(=O)CC#N | inactive
Cc1ccccc1C(=O)O | inactive
CO[Si](CCCNCCC[Si](OC)(OC)OC)(OC)OC | inactive
CC1(N)CCC(C(C)(C)N)CC1 (stereo not drawn) | inactive
C=Cc1ccccn1 | inactive
CCCCCCO | inactive
CCC(C)O (stereo not drawn) | inactive

Compound | Potency
CC(O)CC(C)O (stereo not drawn) | inactive
CCCCCCCCC | inactive
CCN(CC)c1cccc(O)c1 | inactive
Cc1ccc(C)cc1 | inactive
O=C(O)c1cc(Cl)cc(Cl)c1 | inactive
C[C@@H]1O[C@@H](O[C@@H]2[C@@H](O)[C@H](OCCc3ccc(O)c(O)c3)O[C@H](CO[C@@H]3O[C@H](CO)[C@@H](O)[C@H](O)[C@H]3O)[C@H]2OC(=O)/C=C/c2ccc(O)c(O)c2)[C@H](O)[C@H](O)[C@H]1O | inactive
CNc1ccccc1 | inactive
Nc1cc(Cl)c(N)c(Cl)c1 | inactive
CC(C)(C)OC=O | inactive
Cc1cccc(C(=O)O)c1 | inactive
CNC(=O)c1ccccc1 | inactive
Cc1ccc2oc(=O)ccc2c1 | inactive
CCOC(=O)OCC | inactive
O=[N+]([O-])c1ccccc1CCO | inactive
N#Cc1ccccc1 | inactive
Cc1c(N)cccc1[N+](=O)[O-] | inactive
Clc1ccccn1 | inactive
Nc1cc([N+](=O)[O-])ccc1C(=O)O | inactive
CC(O)COC(C)(C)C (stereo not drawn) | inactive
CCC(C)(C)C | inactive

System: not listed separately
Experiment: qHTS assay for small molecule agonists of the antioxidant response element (ARE) signaling pathway (AID 651741; active = well fitted activation curve with a large enough effect in the signal ratio; the % refers to the signal ratio; note: potency is the fitted concentration of half-maximal effect)
Details: HepG2 ARE-bla reporter, beta-lactamase FRET ratio, 16 h; series mostly up to 96 µM
Outline: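 Seeding 2,000 ARE-bla HepG2 cells per well preceded a 5 h incubation at 37 C/5% CO2 and a 16 h compound exposure at 37 C. Beta-lactamase reporter activity was then quantified by fluorescence after 2 h with LiveBLAzer B/G FRET substrate.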

Compound | Potency
CC(C)=C1CCC(C)CC1=O (stereo not drawn) | inactive
O=C(O)c1ccc(C(=O)O)cc1 | inactive
CCOc1ccccc1N | inactive
C=C(C)OC(C)=O | inactive
CC(=O)c1cc(C)oc1C | inactive
CC(N)CN (stereo not drawn) | inactive
O=C1NC(=O)c2cc([N+](=O)[O-])ccc21 | inactive
CCNS(=O)(=O)c1ccc(C)cc1 | inactive
Nc1ccccc1[N+](=O)[O-] | inactive
Nc1c(Cl)cc(Cl)cc1Cl | inactive
COC(=O)CC#N | inactive
Cc1ccccc1C(=O)O | inactive
CO[Si](CCCNCCC[Si](OC)(OC)OC)(OC)OC | inactive
CC1(N)CCC(C(C)(C)N)CC1 (stereo not drawn) | inactive
CCC(C)O (stereo not drawn) | inactive
CC(O)CC(C)O (stereo not drawn) | inactive

Compound | Potency
CCCCCCCCC | inactive
Cc1ccc(C)cc1 | inactive
C[C@@H]1O[C@@H](O[C@@H]2[C@@H](O)[C@H](OCCc3ccc(O)c(O)c3)O[C@H](CO[C@@H]3O[C@H](CO)[C@@H](O)[C@H](O)[C@H]3O)[C@H]2OC(=O)/C=C/c2ccc(O)c(O)c2)[C@H](O)[C@H](O)[C@H]1O | inactive
CNc1ccccc1 | inactive
Nc1cc(Cl)c(N)c(Cl)c1 | 42.2 µM (active)
CC(C)(C)OC=O | inactive
Cc1cccc(C(=O)O)c1 | inactive
CNC(=O)c1ccccc1 | inactive
Cc1ccc2oc(=O)ccc2c1 | 8.63 µM (active)
CCOC(=O)OCC | inactive
N#Cc1ccccc1 | inactive
Clc1ccccn1 | inactive
Nc1cc([N+](=O)[O-])ccc1C(=O)O | inactive
CC(O)COC(C)(C)C (stereo not drawn) | inactive
CCC(C)(C)C | inactive
